Many of the other results were omitted from the sample, so hits are more common in it than they were.
TbREL1 inh: TbREL1 RNA ligase inhibitors, primary screen, biochemical, FRET fluorescence; TbREL1 RNA ligation; RNA-editing ligase 1, mitochondrial (Trypanosoma brucei brucei), P86926; hit rate 0.49% among 89,000; inhibition, % at 9.66 µM; AID 1117264, 2014;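 active means inhibition above the mean inhibition across all screened compounds plus 3 SD, cut at about 11% in these data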
Target sequence (P86926 whole entry, looked up): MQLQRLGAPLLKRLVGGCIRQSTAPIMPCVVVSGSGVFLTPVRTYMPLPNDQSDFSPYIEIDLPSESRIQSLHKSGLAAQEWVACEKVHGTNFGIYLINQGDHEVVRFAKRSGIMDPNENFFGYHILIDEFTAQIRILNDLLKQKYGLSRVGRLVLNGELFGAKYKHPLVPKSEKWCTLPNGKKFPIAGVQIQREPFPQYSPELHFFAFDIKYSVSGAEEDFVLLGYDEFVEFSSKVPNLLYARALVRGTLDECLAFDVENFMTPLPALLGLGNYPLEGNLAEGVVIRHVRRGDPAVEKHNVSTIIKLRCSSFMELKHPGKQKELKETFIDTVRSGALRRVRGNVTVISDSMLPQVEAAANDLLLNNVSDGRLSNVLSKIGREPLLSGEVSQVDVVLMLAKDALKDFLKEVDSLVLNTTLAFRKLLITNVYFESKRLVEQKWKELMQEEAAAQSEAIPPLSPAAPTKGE
TbREL1 confirm: TbREL1 RNA ligase inhibitors, confirmation, biochemical, FRET fluorescence, triplicate. AID 1117282, 2014. TbREL1 RNA ligation. shares compounds with TbREL1 inh. hit rate 37% among 390. inhibition, % at 9.66 µM;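 active means mean inhibition across replicates above a set limit taken from the earlier primary screen, cut at about 11% in these data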
Large screens that a line does not name were inactive (follow-up assays come after a bar, where shown).

Cc1nc(N)nc(N)c1/C=C/C(C)(C)c1ccc(Cl)cc1	TbREL1 inh 14.8 | TbREL1 confirm inactive
O=S(=O)(c1cccs1)N1CCN(c2ccccc2)CC1	TbREL1 inh 16.2 | TbREL1 confirm inactive
Cc1onc(-c2ccccc2)c1C(=O)N(C)CCc1ccccn1	none
COc1ccc(Cl)cc1NC(=S)N1CCN(c2ncccn2)CC1	none
S=C(Nc1ccccc1)OCCN1CCCC12CCC(c1ccccc1)CC2 (centres undefined)	none
Cc1cc(N2CCN(Cc3ccc4c(c3)OCO4)CC2)n2nc(C)nc2n1	none
CCOC(=O)[C@@]12CCC3=C1N(CCC3)C(=O)[C@H](CC(=O)NCCCCc1ccccc1)C2	none
O=C(NCCCc1ccccc1)[C@H](Cc1c[nH]c2ccccc12)NC1(C(=O)NCCc2c[nH]c3ccccc23)CCC1	none
Cc1[nH]c2ccccc2c1C(=O)COC(=O)Cn1c(C)nc2ccccc21	none
CC1=C(C(=O)N(C(C)C)C(C)C)CC(CC(=O)NCCCN(C)C)C(=O)N1Cc1ccc(C(C)(C)C)cc1 (centres undefined)	TbREL1 inh 17.3 | TbREL1 confirm inactive
CC(C)c1nnc(NC(=O)CCC(=O)NCc2ccc3c(c2)OCO3)s1	TbREL1 inh 17.6 | TbREL1 confirm inactive
CCOC(=O)[C@@]12CCCC=C1N(CCc1ccc(Cl)cc1)C(=O)[C@H]2CC(=O)NCc1ccc(C)o1	none
C=CCn1c(CNC(=O)c2ccccc2F)nnc1SCC(=O)NC(C)c1ccccc1 (centres undefined)	TbREL1 inh 12.3 | TbREL1 confirm inactive
Cc1ccc(C(=O)n2ccc3ccc(-c4ccc5ccn(Cc6ccc(C#N)cc6)c5c4)cc32)cc1	none
O=C(NC1CCCCN(Cc2ccc(Cl)cc2)C1=O)c1ccccc1 (centres undefined)	none
Cc1cccc(NC(=O)CSc2nnc(-c3cccnc3)n2Cc2ccco2)c1C	none
CCCS(=O)(=O)NC(=O)C1(C)CCCN(C(=O)Cc2ccc3ccccc3c2)C1 (centres undefined)	none
CCS(=O)(=O)Nc1ccc2c(c1)C(=O)N(C)[C@@H]1CC[C@H](CC(=O)N3CCCCC3)O[C@H]1CO2	none
c1ccc(OCCNc2nc(NCC3CC3)nc3cc(-c4ccccc4)sc23)cc1	none
COc1ccc(-c2noc(CNC(=O)c3ccoc3C)n2)cc1	TbREL1 inh 14.8 | TbREL1 confirm inactive
CC1(C)CC(=O)C=C(Nc2ccccc2NC(=O)c2ccc(F)cc2F)C1	none
CCCCNC(=O)N1CCC(c2nc3ccc(Cl)cc3[nH]2)CC1	none
O=c1c(-c2cccs2)nc2ccccc2n1C(c1ccccn1)c1nc2ccccc2[nH]1 (centres undefined)	none
CCC(=O)NC1=C(NC(C)c2ccccc2)C(=O)c2ccccc2C1=O (centres undefined)	none
COC(=O)c1ccc(S(=O)(=O)N2CCC(NC(=O)Cc3cccc(C)c3)CC2)cc1	none
CC1(C)Cc2c(c(-c3ccccc3)[nH]c(=O)c2C#N)CS1	none
CCOc1ccc(/C=C2\NCCc3cc(OCC)c(OCC)cc32)cc1OCC	none
COc1cc([N+](=O)[O-])cc(/C=N/NC(=O)Cn2nc(C)cc2C)c1O	TbREL1 inh 17.2 | TbREL1 confirm inactive
Nc1nc2c(ncn2[C@@H]2O[C@H](C(=O)N[C@H](Cc3ccccc3)C(=O)NCCCc3ccccc3)[C@@H](O)[C@H]2O)c(=O)[nH]1	none
C=CCn1c(SCC(=O)Nc2ccccc2OCC)nnc1-c1ccc(C(C)(C)C)cc1	none
Cc1[nH]c2ccccc2c1CCN(Cc1cccs1)C(=O)Nc1cccc2c1OCO2	none
CCCN1C(=O)c2n[nH]c(C)c2C1c1ccc(Br)cc1 (centres undefined)	none
c1ccc(-c2c(-c3ccccc3)n(Cc3ccco3)c3ncnc(NCCCn4ccnc4)c23)cc1	none
COc1ccc2nc(C)cc(NCc3cccc(C(F)(F)F)c3)c2c1	TbREL1 inh 12.6 | TbREL1 confirm 15.5
OCCOCCn1c(CCNc2nc(-c3ccc(F)cc3)cs2)nc2cc(C(F)(F)F)ccc21	none
Cc1ccc(C)c(NC(=O)c2cc(-c3ccc(Cl)cc3)nc3ccccc23)c1	none
COc1ccc(OC)c(S(=O)(=O)N2CCCCC2C(=O)N2CCCN(C)CC2)c1 (centres undefined)	none
Cc1ccc(-n2c3c(c(O)c(-c4ccccc4)c2=O)C(=O)CC(C)(C)C3)cc1	none
O=[N+]([O-])c1ccc(CN2CCOCCOCCN(Cc3ccc([N+](=O)[O-])cc3Cl)CCOCC2)c(Cl)c1	none
COc1ccc(-c2noc(CCC(=O)O)n2)cc1	none
O=C(c1ccc(F)cc1)n1ccc2ccc(-c3ccc4ccn(Cc5ccccc5)c4c3)cc21	none
O=[N+]([O-])c1cc(-c2csc(NCCc3nc4cc(C(F)(F)F)ccc4n3CCCO)n2)ccc1Cl	TbREL1 inh 19.1 | TbREL1 confirm inactive
CCC(C)NS(=O)(=O)c1ccc(F)c(C(=O)Nc2c(F)cc(F)cc2Br)c1 (centres undefined)	TbREL1 inh 19.0 | TbREL1 confirm inactive
C[C@H]1CCC[C@H](O)CC(=O)c2c(O)cc(O)cc2CC(=O)O1	none
COc1ccccc1CNC(=O)CCC(=O)Nc1nnc(C(C)C)s1	none
CCN(CC)C(=O)C1=C(C)N(Cc2ccccc2)C(=O)C(CC(=O)NCCCN(C)C)C1 (centres undefined)	none
c1ccc([C@H]2CNCCN2CCc2cccc3ccccc23)cc1	none
CCCn1c(C)c(CC(=O)Nc2ccc(N(C)c3ccccn3)cc2)c2ccccc21	none
Oc1ccc(Cl)c2cccnc12	none
O=C(Nc1ccc(F)cc1)OC1CC2CC1[C@H]1CCCCN1C2 (some centres undefined)	none
CCn1c(SCC(=O)NN=Cc2c[nH]c3ccccc23)nc2ccccc21	none
C/C(C=NNC(=O)CSc1nnc(-c2ccc(Cl)cc2)n1-c1ccc(C)cc1)=C\c1ccccc1	none
Cc1ccccc1S(=O)(=O)N1CCC(c2nc3ccccc3o2)CC1	none
Nc1ccc(-c2nc3ccc(N)cc3[nH]2)cc1	TbREL1 inh 18.4 | TbREL1 confirm 36.3
O=S(=O)(c1cccs1)N1CCN(c2cccc(Cl)c2)CC1	none
O=C1CCc2cc(S(=O)(=O)N3CCN(c4ccccc4Cl)CC3)ccc2N1	none
COc1ccccc1NC(=O)OC1CC2CC1[C@H]1CCCCN1[C@H]2Cc1ccccc1 (some centres undefined)	none
Nc1ccc(-c2nc3ccc([N+](=O)[O-])cc3[nH]2)cc1	none
COc1cccc(C(=O)Nc2ccccc2F)c1	none
Oc1ccc(Cc2ccccc2)c2cccnc12	none
c1ccc(CCNCCOc2ccccc2)cc1	none
O=C(NC(C(=O)O)c1ccccc1)c1ccccc1 (centres undefined)	none
COc1ccccc1/C=C/C(=O)NNC(=O)c1cccs1	TbREL1 inh 11.5 | TbREL1 confirm inactive
CCC(C)n1c(NC(=O)c2ccccc2)c(C#N)c2nc3ccccc3nc21 (centres undefined)	TbREL1 inh 12
COc1ccc(/C=N/NC(=O)c2cccnc2)cc1	none
CN(C)CCCn1c(SCC(=O)Nc2nccs2)nnc1-c1ccncc1	none
C[C@@H]1CCN(C2CC2)S(=O)(=O)c2ccc(N3CCC[C@H]3C)cc2O1	none
CC(C)c1cc(C(=O)NCc2ccco2)no1	none
O=C(CSc1nnc(-c2ccccc2)n1-c1ccccc1)NN=C/C=C\c1ccccc1[N+](=O)[O-]	none
O=CN1CCN(C(=O)C2CCN(c3ncnc4c3sc3cccc(F)c34)CC2)CC1	none
Cc1c(C(=O)N(C)Cc2ccc(F)cc2)sc(=O)n1Cc1ccc(Cl)c(Cl)c1	none

Screening data deposited in PubChem BioAssay by The Scripps Research Institute Molecular Screening Center.
